Source: PubChem BioAssay (Tox21)
Values joined by “and” are separate entries in the source; they are usually repeats but may differ in a detail not shown here. Equal values may be shown once. Inconclusive results are not listed. Where a call stands in place of a potency, no number is given. More than one record can exist for a structure, and the calls need not agree. Active and inactive are the calls of the source. The call rests on the fitted dose curve; in most records, active means well fitted curve in the direction sought with a large enough effect in the repeat runs; inconclusive means weak or mixed curves; inactive means no such curve, though single readings can be large; an effect the other way counts as inactive or inconclusive.

What was measured:
[1] = qHTS RealTime-Glo MT Cell Viability Assay in HepG2 cells - 40 hour (AID 1224870); further: nearly all actives have a fitted effect of over 50% in size; further: potency means the concentration at half of the fitted maximal effect
Procedure, shortened: (§1)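 Real-time viability: cells seeded at 600 per well together with NanoLuc and cell-permeant prosubstrate, compounds added after 5 h incubation. Luminescence tracked at 0, 8, 16, 24, 32 and 40 h of exposure.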

[2] = A CellTox Green Cytotoxicity Assay to monitor cytotoxicity in HEK293 cells - 40 hour (AID 1224871); further: nearly all actives have a fitted effect of over 45% in size; further: potency means the concentration at half of the fitted maximal effect
Procedure, shortened: (§2)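 Fluorescence from a DNA-binding dye excluded by viable cells was measured repeatedly in the same HEK293 wells (600 cells/well) during continuous compound exposure at 37 C. Each assay gives one read point: 0, 8, 16, 24, 32 or 40 h.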

[3] = qHTS RealTime-Glo MT Cell Viability Assay in HEK293 cells - 16 hour (AID 1224872); further: nearly all actives have a fitted effect of over 50% in size; further: potency means the concentration at half of the fitted maximal effect
Procedure, shortened: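 Cells + reagent dispensed (600 cells/well, HEK293) → 5 h at 37 C/5% CO2 → 23 nL compound in DMSO pinned → 40 h at 37 C → luminescence read at 0, 8, 16, 24, 32, 40 h.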

[4] = qHTS RealTime-Glo MT Cell Viability Assay in HepG2 cells - 8 hour (AID 1224873); further: nearly all actives have a fitted effect of over 55% in size
Procedure, shortened: as §1

[5] = qHTS RealTime-Glo MT Cell Viability Assay in HEK293 cells - 40 hour (AID 1224874); conditions: RealTime-Glo luminescence; max response: stronger effect = lower value; further: nearly all actives have a fitted effect of over 50% in size; further: potency means the concentration at half of the fitted maximal effect
Procedure, shortened: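 Luminescence, which tracks viable cell number through reduction of the prosubstrate to a NanoLuc substrate, was read over continuous 37 C culture. Cells (600/well) were premixed with reagent and rested 5 h before 23 nL of compound in DMSO was pinned.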

[6] = A CellTox Green Cytotoxicity Assay to monitor cytotoxicity in HEK293 cells - 24 hour (AID 1224875); further: series mostly up to about 77 µM; nearly all actives have a fitted effect of over 45% in size
Procedure, shortened: as §2

[7] = A CellTox Green Cytotoxicity Assay to monitor cytotoxicity in HepG2 cells - 16 hour (AID 1224876); further: nearly all actives have a fitted effect of over 45% in size; further: potency means the concentration at half of the fitted maximal effect
Procedure, shortened: (§3)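 Real-time cytotoxicity: fluorescence of a cell-impermeant cyanine dye binding DNA of dead HepG2 cells, measured repeatedly (0–40 h) during compound exposure at 37 C. Cells seeded 600/well with reagent, dosed after 5 h.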

[8] = qHTS RealTime-Glo MT Cell Viability Assay in HepG2 cells - 32 hour (AID 1224877); further: nearly all actives have a fitted effect of over 55% in size; further: potency means the concentration at half of the fitted maximal effect
Procedure, shortened: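 Real-time, nonlytic viability: 600 HepG2 cells/well mixed with NanoLuc enzyme plus prosubstrate; 5 h settle, compound (DMSO) added by pintool; luminescence monitored over 40 h at 37 C.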

[9] = A CellTox Green Cytotoxicity Assay to monitor cytotoxicity in HepG2 cells - 24 hour (AID 1224878); further: nearly all actives have a fitted effect of over 45% in size; further: potency means the concentration at half of the fitted maximal effect
Procedure, shortened: as §3

[10] = A CellTox Green Cytotoxicity Assay to monitor cytotoxicity in HepG2 cells - 40 hour (AID 1224879); further: nearly all actives have a fitted effect of over 40% in size; further: potency means the concentration at half of the fitted maximal effect
Procedure, shortened: as §3

| Compound | Potency [1] | Potency [2] | Potency [3] | outcome [4] | max response [5] | Potency [6] | Potency [7] | Potency [8] | Potency [9] | Potency [10] | Potency [5] |
| --- | --- | --- | --- | --- | --- | --- | --- | --- | --- | --- | --- |
| CCCCCCCCCCCCCCCC(=O)O | inactive | inactive | inactive | inactive | -14.7% (inactive) and -1.54% (inactive) and -1.33% (inactive) | inactive | inactive | inactive | inactive | inactive |  |
| O=C(c1ccccc1)c1ccccc1 | inactive | inactive | inactive | inactive | -7.38% (inactive) and -0.339% (inactive) and 9.06% (inactive) | inactive | inactive | inactive |  | inactive |  |
| CC(O)CO (stereo unspecified) | inactive | inactive | inactive | inactive | -4.92% (inactive) and 4.28% (inactive) and 2.26% (inactive) | inactive | inactive | inactive | inactive | inactive |  |
| CCCC(O)C(CC)CO (stereo unspecified) | inactive | inactive | inactive | inactive | 0.318% (inactive) and 1.14% (inactive) and 0.567% (inactive) | inactive | inactive | inactive | inactive | inactive |  |
| O=C(O)c1cccc([N+](=O)[O-])c1 | inactive | inactive | inactive | inactive | -2.27% (inactive) and 9.34% (inactive) and 3.61% (inactive) | inactive | inactive | inactive | inactive | inactive |  |
| Cc1noc(NS(=O)(=O)c2ccc(N)cc2)c1C | inactive | inactive | inactive | inactive | 3.99% (inactive) and 6.51% (inactive) and 6.27% (inactive) | inactive | inactive | inactive | inactive | inactive |  |
| Cc1ccc(C)c(OCCCC(C)(C)C(=O)O)c1 | inactive | inactive | inactive | inactive | 7.5% (inactive) and 19.4% (inactive) and 5.2% (inactive) | inactive | inactive | inactive | inactive | inactive |  |
| O=C(O)CCC(=O)O | inactive | inactive | inactive | inactive | 9.17% (inactive) and -2.49% (inactive) and -2.75% (inactive) | inactive | inactive | inactive | inactive | inactive |  |
| COc1ccc2[nH]cc(CCNC(C)=O)c2c1 | inactive | inactive | inactive | inactive | -2.36% (inactive) and -20% (inactive) and 4.03% (inactive) | inactive | inactive | inactive | inactive | inactive |  |
| CNC[C@H](O)c1cccc(O)c1 | inactive | inactive | inactive | inactive | 8.72% (inactive) and 5.33% (inactive) and 3.68% (inactive) | inactive | inactive | inactive | inactive | inactive |  |
| NC(=O)c1ccccc1O | inactive | inactive | inactive | inactive | 0.307% (inactive) and -0.424% (inactive) and 11.5% (inactive) | inactive | inactive | inactive | inactive | inactive |  |
| O=C(c1ccccc1)C(O)c1ccccc1 (stereo unspecified) | inactive | inactive | inactive | inactive | 5.88% (inactive) and 18.1% (inactive) and 4.15% (inactive) | inactive | inactive | inactive |  | inactive |  |
| NC(=O)NC1NC(=O)NC1=O (stereo unspecified) | inactive | inactive | inactive | inactive | 4.83% (inactive) and -16.4% (inactive) and 0.282% (inactive) | inactive | inactive | inactive | inactive | inactive |  |
| O=c1cc[nH]c(=S)[nH]1 | inactive | inactive | inactive | inactive | 6.11% (inactive) and 3.88% (inactive) and 9.23% (inactive) | inactive | inactive | inactive | inactive | inactive |  |
| NC(=O)c1cnccn1 | inactive | inactive | inactive | inactive | -0.816% (inactive) and 11.3% (inactive) and 0.0586% (inactive) | inactive | inactive | inactive | inactive | inactive |  |
| Nc1ccc(O)c(C(=O)O)c1 | inactive | inactive | inactive | inactive | 1.04% (inactive) and -2.7% (inactive) and 0.776% (inactive) | inactive | inactive | inactive | inactive | inactive |  |
| Cc1cc(=O)[nH]c(=S)[nH]1 | inactive | inactive | inactive | inactive | -0.127% (inactive) and 3.69% (inactive) and 0.841% (inactive) | inactive | inactive | inactive | inactive | inactive |  |
| Nc1ccn([C@H]2CC[C@@H](CO)O2)c(=O)n1 | inactive | inactive | inactive | inactive | 5.91% (inactive) and 4.06% (inactive) and 6.95% (inactive) | inactive | inactive | inactive | inactive | inactive |  |

| Compound | Potency [1] | Potency [2] | Potency [3] | outcome [4] | max response [5] | Potency [6] | Potency [7] | Potency [8] | Potency [9] | Potency [10] | Potency [5] |
| --- | --- | --- | --- | --- | --- | --- | --- | --- | --- | --- | --- |
| O=C(O)c1[nH]n(-c2ccc(S(=O)(=O)O)cc2)c(=O)c1N=Nc1ccc(S(=O)(=O)O)cc1 | inactive | inactive | inactive | inactive | -3.28% (inactive) and -13% (inactive) and 0.864% (inactive) | inactive | inactive | inactive | inactive | inactive |  |
| Oc1ccc(/C=C/c2cc(O)cc(O)c2)cc1 | inactive | inactive | inactive | inactive |  | inactive | inactive | inactive | inactive |  | 15.6 µM (active) |
| O=C(O)CCCCCCCC(=O)O | inactive | inactive | inactive | inactive | 2.75% (inactive) and 4.95% (inactive) and 3.91% (inactive) | inactive | inactive | inactive |  | inactive |  |
| O=C(O)C(=O)O | inactive | inactive | inactive | inactive | -1.98% (inactive) and 1.92% (inactive) and 0.465% (inactive) | inactive | inactive | inactive | inactive | inactive |  |
| O=S(=O)(O)NC1CCCCC1 | inactive | inactive | inactive | inactive | 10.8% (inactive) and 12.2% (inactive) and -1.58% (inactive) | inactive | inactive | inactive | inactive | inactive |  |
| O=NO | inactive | inactive | inactive | inactive | 1.94% (inactive) and 6.27% (inactive) and -0.835% (inactive) | inactive | inactive | inactive | inactive | inactive |  |
| O=C(O)CCCCC(=O)O | inactive | inactive | inactive | inactive | 4.36% (inactive) and 16.9% (inactive) and 2.15% (inactive) | inactive | inactive | inactive | inactive | inactive |  |
| CC(C)[C@@H]1CC[C@@H](C)C[C@H]1O | inactive | inactive | inactive | inactive | 3.82% (inactive) [middle of 5 runs] | inactive | inactive | inactive | inactive | inactive |  |
| Cn1cc[nH]c1=S | inactive | inactive | inactive | inactive | -1.38% (inactive) and 17.2% (inactive) and 3.37% (inactive) | inactive | inactive | inactive | inactive | inactive |  |
| CCCNC(=O)NS(=O)(=O)c1ccc(Cl)cc1 | inactive | inactive | inactive | inactive | 1.38% (inactive) and -0.751% (inactive) and 0.902% (inactive) | inactive | inactive | inactive | inactive | inactive |  |
| CC(O)C(=O)O (stereo unspecified) | inactive | inactive | inactive | inactive | 13.3% (inactive) and 7.35% (inactive) and 12.9% (inactive) | inactive | inactive | inactive |  | inactive |  |
| Cc1cn([C@H]2C[C@H](N=[N+]=[N-])[C@@H](CO)O2)c(=O)[nH]c1=O | inactive | inactive | inactive | inactive | -0.145% (inactive) and 3.87% (inactive) and 7.29% (inactive) | inactive | inactive | inactive | inactive | inactive |  |
| O=c1ccc2ccccc2o1 | inactive | inactive | inactive | inactive | -0.397% (inactive) and 6.44% (inactive) and 2.9% (inactive) | inactive | inactive | inactive | inactive | inactive |  |
| c1ccc2[nH]ccc2c1 | 3.41 µM (active) and inactive | 4.82 µM (active) and inactive | 2.15 µM (active) and inactive | inactive | 8.38% (inactive) and -1.27% (inactive) |  | 21.5 µM (active) and inactive | 3.83 µM (active) and inactive | 6.81 µM (active) and inactive | 5.41 µM (active) and inactive | 2.15 µM (active) |
| O=C1NC(=O)c2ccccc21 | inactive | inactive | inactive | inactive | 3.82% (inactive) and -4.14% (inactive) and 5.86% (inactive) | inactive | inactive | inactive | inactive | inactive |  |
| NC(N)=NC(=O)c1nc(Cl)c(N)nc1N | inactive | inactive | inactive | inactive | -9.86% (inactive) and -7.01% (inactive) and -5.97% (inactive) | inactive | inactive | inactive | inactive | inactive |  |
| COc1c2occc2cc2ccc(=O)oc12 | inactive | inactive | inactive | inactive | -18.6% (inactive) | inactive | inactive | inactive | inactive | inactive | 21.9 µM (active) |
